# Test system: T1, RSK1(Kin.Dom.1-N-terminal)
# T1 construct: gene RPS6KA1
# Conditions: concentration: 1 μM, replicates: in singlicate; n = 1
# 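Note: KINOMEscan kinase panel screen.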
row,Structure (SMILES),%Inh [%]
1,COc1ccc(-c2coc3ccc(-c4nnc(SCc5ccc(OC)c(C(F)(F)F)c5)o4)cc23)cc1,1
2,COc1cccc(-c2ccc3c(NC(=O)C4CC4)n[nH]c3n2)c1 [SB-710903],20
3,Oc1cc(Nc2ccnc3cc(I)ccc23)ccc1F [GW552771],0
4,COc1cc2c(cc1OCCN1CCNCC1)ncc1c3ccc(C#N)cc3[nH]c21,13
5,CCS(=O)(=O)c1ccc(OC)c(Nc2nccc(-c3c(-c4cccc(NC(=O)c5c(F)cccc5F)c4)nn4ncccc34)n2)c1 [GSK326180],64
6,Cc1cccc(Nc2nc(N[C@H]3CCNC3)ncc2C(N)=O)c1.Cl [GSK2197149],22

# Test system: T2, RSK1(Kin.Dom.2-C-terminal)
# T2 construct: gene RPS6KA1
# Conditions: concentration: 1 μM, replicates: in singlicate; n = 1
row,Structure (SMILES),%Inh [%]
1,COc1cc(Nc2nccc(N3CCC(NC(=O)Nc4cccc(C(C)=O)c4)C3)n2)cc(OC)c1OC (stereo not drawn) [GSK1379753],5
2,CCn1c(-c2nonc2N)nc2c(C#CC(C)(C)O)ncc(OCCCCN)c21.O=C(O)C(F)(F)F.O=C(O)C(F)(F)F [GSK507274],0
3,COc1cc(Nc2nccc(-c3c(-c4cccc(NC(=O)c5c(F)cccc5F)c4)nn4ncccc34)n2)cc(OC)c1OC [GSK327238],25
4,O=C(Nc1n[nH]c2nc(-c3ccc(O)cc3)ccc12)C1CC1 [SB-710363],64
5,O=c1[nH]cc(-c2ccc(N3CCOCC3)cc2)c2sc(-c3cn[nH]c3)cc12 [GSK2276055],24
6,O=C(Nc1cccc(-c2nn3ccccc3c2-c2ccnc(Nc3cccc(F)c3)n2)c1)c1c(F)ccc(F)c1Cl [GSK357952],14

# From article PMC5540273 (PLoS ONE, 2017)
